# The full ranking holds about 140,000 sequences; the median of “enrichment ratio after two sorts for PhoP signalling” is about 0, and the highest 2% start at about 11. This excerpt belongs to a sample that is enriched for the highest values.
# B1: PhoQ; a variant is named by its letters at X, in order, P23837 (parent)
# chain: MKKLLRLFFPLSLRVRFLLATAAVVLVLSLAYGMVALIGYSVSFDKTTFRLLRGESNLFYTLAKWENNKLHVELPENIDKQSPTMTLIYDENGQLLWAQRDVPWLMKMIQPDWLKSNGFHEIEADVNDTSLLLSGDHSIQQQLQEVREDDDDAEMTHSVAVNVYPATSRMPKLTIVVVDTIPVELKSSYMVWSWFIYVLSANLLLVIPLLWVAAWWSLRPIEALAKEVRELEEHNRELLNPATTRELTSLVRNLNRLLKSERERYDKYRTTLTDLTHSLKTPLXXLQXXLRSLRSEKMSVSDAEPVMLEQISRISQQIGYYLHRASMRGGTLLSRELHPVAPLLDNLTSALNKVYQRKGVNISLDISPEISFVGEQNDFVEVMGNVLDNACKYCLEFVEISARQTDEHLYIVVEDDGPGIPLSKREVIFDRGQRVDTLRPGQGVGLAVAREITEQYEGKIVAGESMLGGARMEVIFGRQHSAPKDE
# Variants of: B1
# Assay: enrichment ratio after two sorts for PhoP signalling (ratio (wild type AVST 3.29)); higher = more functional
# Conditions: with PhoP (E. coli)
row,Variant,enrichment ratio
1,IDFI,≤ 0.25
2,NPDM,≤ 0.25
3,PIRV,≤ 0.25
4,EGSN,≤ 0.25
5,PKCK,≤ 0.25
6,RLKF,≤ 0.25
7,AIND,≤ 0.25
8,GVLN,10.1
9,AQSM,10.4
10,ALSM,17
11,AVSM,11.3
12,NMSM,≤ 0.25
13,AMSM,15.1
14,KMSM,≤ 0.25
15,WISM,≤ 0.25
16,AISM,15.9
17,KKSM,≤ 0.25
18,ARSM,4.49
19,AVSF,9.87
20,DRSF,≤ 0.25
21,HYGV,≤ 0.25
22,IFME,≤ 0.25
23,FRHK,≤ 0.25
24,PAGH,≤ 0.25

row,Variant,enrichment ratio
1,QFCS,≤ 0.25
2,SPYV,≤ 0.25
3,WPGT,≤ 0.25
4,YLNI,≤ 0.25
5,ANSF,5.47
6,TISM,27.4
7,RISM,≤ 0.25
8,PLSF,≤ 0.25
9,NISM,0.899
10,ANSM,16.6
11,ALSF,12.1
12,ALHF,≤ 0.25
13,EYYP,≤ 0.25
14,PMHD,≤ 0.25
15,APSK,≤ 0.25
16,YWYS,≤ 0.25
17,KTMK,≤ 0.25
18,RNCC,≤ 0.25
19,QASK,≤ 0.25
20,TSSQ,11.8
21,QPSQ,≤ 0.25
22,TPSQ,≤ 0.25
23,QASQ,23.3
24,KASQ,≤ 0.25

row,Variant,enrichment ratio
1,FSSQ,≤ 0.25
2,QSSQ,11.3
3,KSSQ,≤ 0.25
4,LWCS,≤ 0.25
5,KPGV,≤ 0.25
6,FAWD,≤ 0.25
7,LEFH,≤ 0.25
8,ELWP,≤ 0.25
9,MRDF,≤ 0.25
10,TCQR,4.53
11,MICH,2.87
12,MQCC,11.8
13,MQCI,1.41
14,MQTH,≤ 0.25
15,MILH,0.967
16,MICC,29.6
17,IQVR,≤ 0.25
18,NDHA,≤ 0.25
19,MDME,≤ 0.25
20,RVHQ,≤ 0.25
21,THNL,12.7
22,YHNL,≤ 0.25
23,THNI,14.1
24,NHNL,≤ 0.25

row,Variant,enrichment ratio
1,SHNI,8.22
2,NHNI,≤ 0.25
3,YPKW,≤ 0.25
4,AGAF,3.66
5,TPRL,≤ 0.25
6,AGFP,≤ 0.25
7,ANGI,22.1
8,AGGI,12.9
9,GNGI,≤ 0.25
10,MTGI,11.7
11,AHGI,≤ 0.25
12,MTGD,≤ 0.25
13,GHGI,≤ 0.25
14,VHGI,≤ 0.25
15,YTGI,≤ 0.25
16,ANHA,≤ 0.25
17,AIGI,11.8
18,IIYR,≤ 0.25
19,DKAR,≤ 0.25
20,LMEW,≤ 0.25
21,VFIY,≤ 0.25
22,TTGI,9.44
23,KCGI,≤ 0.25
24,KSGI,≤ 0.25

row,Variant,enrichment ratio
1,TSGI,12.8
2,TMGI,20.6
3,TMFP,≤ 0.25
4,ATGI,13.1
5,MMGI,≤ 0.25
6,ATGS,5.38
7,MGHD,≤ 0.25
8,TSDS,0.648
9,FMNE,≤ 0.25
10,SRAQ,≤ 0.25
11,NEAQ,≤ 0.25
12,SEAQ,13.7
13,TEAQ,28
14,QEAQ,≤ 0.25
15,SLAQ,3.9
16,LILM,≤ 0.25
17,MPQI,≤ 0.25
18,IQHE,≤ 0.25
19,EPTW,≤ 0.25
20,KMAC,≤ 0.25
21,SMTC,8.15
22,NNAC,≤ 0.25
23,CMAC,23.4
24,NMAC,≤ 0.25

row,Variant,enrichment ratio
1,SMAC,12.5
2,SMPC,≤ 0.25
3,TMAC,28.2
4,GMAC,≤ 0.25
5,VQIW,≤ 0.25
6,NELI,≤ 0.25
7,MAEF,≤ 0.25
8,RVFY,≤ 0.25
9,SKNN,≤ 0.25
10,NLIQ,≤ 0.25
11,QILN,≤ 0.25
12,SAVT,0.95
13,SAAT,3.66
14,SALT,11.2
15,KALY,≤ 0.25
16,NALY,≤ 0.25
17,SALY,11.8
18,SPLK,≤ 0.25
19,CALN,65
20,KYLK,≤ 0.25
21,SALK,15.2
22,NALN,≤ 0.25
23,AFGW,≤ 0.25
24,DHYR,≤ 0.25

row,Variant,enrichment ratio
1,VAYT,≤ 0.25
2,QIHG,2.32
3,YSRD,≤ 0.25
4,NFVV,≤ 0.25
5,SACN,9.88
6,SAPA,≤ 0.25
7,SAMK,17.9
8,SALA,5.84
9,SAMG,5.01
10,SALS,11.5
11,KALN,≤ 0.25
12,SAMS,7.54
13,SALN,11.9
14,SYEW,≤ 0.25
15,PEIY,≤ 0.25
16,VINR,≤ 0.25
17,ELMR,≤ 0.25
18,DFTI,≤ 0.25
19,FQMM,5.91
20,SIMM,1.49
21,TQMM,57.7
22,SPMM,≤ 0.25
23,LCWM,≤ 0.25
24,NQMM,≤ 0.25

row,Variant,enrichment ratio
1,SAMM,12.7
2,LCMM,26.9
3,SYMM,0.307
4,SRMM,1.64
5,SEMM,32.5
6,KFMM,≤ 0.25
7,PFQY,≤ 0.25
8,GAKN,≤ 0.25
9,FYYW,≤ 0.25
10,FFHN,≤ 0.25
11,SYFV,≤ 0.25
12,WNTR,≤ 0.25
13,WKFY,≤ 0.25
14,EDEV,≤ 0.25
15,TFAW,≤ 0.25
16,HTHM,≤ 0.25
17,YRCS,≤ 0.25
18,RLLR,≤ 0.25
19,TGMM,16
20,YTMM,11.8
21,YAMM,3.27
22,NGMM,≤ 0.25
23,YYMM,≤ 0.25
24,SQMM,3.97

row,Variant,enrichment ratio
1,RGMM,≤ 0.25
2,SSMM,19.1
3,STMM,18.6
4,KYMM,≤ 0.25
5,SWMM,≤ 0.25
6,APTA,≤ 0.25
7,HDAK,≤ 0.25
8,NSKR,≤ 0.25
9,FYPF,≤ 0.25
10,SSWP,≤ 0.25
11,IRWL,≤ 0.25
12,QACS,≤ 0.25
13,PGDN,≤ 0.25
14,GRMN,≤ 0.25
15,NMLY,≤ 0.25
16,WIMM,≤ 0.25
17,NHMM,≤ 0.25
18,NIMM,16
19,FTMM,12.1
20,YHMM,≤ 0.25
21,SHMM,2.18
22,QPMM,≤ 0.25
23,THMM,17.6
24,MMMM,≤ 0.25

row,Variant,enrichment ratio
1,FSMM,4.33
2,MTMM,59.5
3,GGMM,≤ 0.25
4,PMCS,≤ 0.25
5,REDA,≤ 0.25
6,PAGC,≤ 0.25
7,YDLP,≤ 0.25
8,IRNP,≤ 0.25
9,DPYV,2.59
10,EAKL,≤ 0.25
11,YEMM,16.1
12,YERM,≤ 0.25
13,NRMM,≤ 0.25
14,YSMM,14.3
15,SCMM,14.4
16,KCMM,≤ 0.25
17,VTTM,16.4
18,VTTS,≤ 0.25
19,YSWM,≤ 0.25
20,VTGM,≤ 0.25
21,YEGM,≤ 0.25
22,SLMM,5.51
23,RADI,≤ 0.25
24,MQSS,≤ 0.25

row,Variant,enrichment ratio
1,NLSW,≤ 0.25
2,FRTV,≤ 0.25
3,NQTP,≤ 0.25
4,GFHH,≤ 0.25
5,SQRD,≤ 0.25
6,VHHE,≤ 0.25
7,YEMS,14.7
8,YEMV,2.64
9,GQMM,11.4
10,TYMM,2.16
11,VTMM,12.1
12,GYMM,0.253
13,TCMM,11.8
14,YEMW,≤ 0.25
15,VTPM,≤ 0.25
16,GTMM,5.34
17,VYMM,≤ 0.25
18,VCMM,2.29
19,ILAT,0.361
20,HVDN,≤ 0.25
21,TLEY,≤ 0.25
22,KMTV,≤ 0.25
23,FPHD,≤ 0.25
24,WHGQ,≤ 0.25

row,Variant,enrichment ratio
1,FFMM,≤ 0.25
2,MCMM,11.9
3,TSMM,21.5
4,SKMM,24.1
5,NSMM,1.7
6,QGMM,31.6
7,SKMG,3.1
8,QTMM,≤ 0.25
9,KSMM,≤ 0.25
10,MDMM,≤ 0.25
11,FCMM,8.52
12,QLQK,≤ 0.25
13,TKIP,≤ 0.25
14,ELAY,≤ 0.25
15,NETK,≤ 0.25
16,MVNN,≤ 0.25
17,RGIV,≤ 0.25
18,SFSE,≤ 0.25
19,ETYT,≤ 0.25
20,MTEV,≤ 0.25
21,VHMG,≤ 0.25
22,NNRM,≤ 0.25
23,NNMM,17.4
24,LSMM,12.4

row,Variant,enrichment ratio
1,FGMM,18.1
2,LWMM,≤ 0.25
3,LSWM,2.98
4,FGWM,≤ 0.25
5,LNMM,1.77
6,FGGM,≤ 0.25
7,DRPI,≤ 0.25
8,ETGL,≤ 0.25
9,YNMN,≤ 0.25
10,ICFY,≤ 0.25
11,DNHD,≤ 0.25
12,PFKT,≤ 0.25
13,QPNP,≤ 0.25
14,PFSV,≤ 0.25
15,NIRV,≤ 0.25
16,LLCQ,≤ 0.25
17,ALCI,9.33
18,ALCE,16.1
19,ALVE,≤ 0.25
20,ALQP,≤ 0.25
21,ALCQ,13.8

# Reference: a collection of fitness landscapes (doi:10.1126/science.1257360)
